# This is a sample that favours compounds with a hit; in the whole collection about 2.2% have one here.
# MEKK2wt PB1 HTS – modulators of MEK5 binding to wildtype MEKK2, primary screen, biochemical, multiplex bead flow cytometry, Alexa488-MEK5; Alexa488-MEK5 binding to MEKK2 WT; actives lie on both sides; binding response (% of control), % at 10 µM; actives 1.1% (n = 290,000); AID 1531, 2009; in the data active means binding response below about 67% or above about 130%
# MEKK2 mut-MEK5 – MEK5 binding signal on mutant MEKK2 PB1, primary screen, biochemical, multiplex bead flow cytometry, Alexa488-MEK5 | AID 1530, 2009 | percent response, % at 10 µM | actives 0.35% (n = 290,000) | Alexa488-MEK5 binding to MEKK2 mutant; in the data active means percent response above about 24%, passing the limit was not always enough
# MEKK3 PB1 HTS – modulators of MEKK3-MEK5 PB1 binding, primary screen, biochemical, wildtype MEKK3, multiplex bead flow cytometry, Alexa488-MEK5; Mitogen-activated protein kinase kinase kinase 3 (Homo sapiens), Q99759; bead-based flow cytometry, Alexa488-MEK5 binding to MEKK3; actives lie on both sides; 0 = blocked by unlabeled MEK5, 100 = vehicle; binding response (% of control), % at 10 µM; actives 1.4% (n = 290,000);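 active means binding response more than 3 SD above or below the average of its plate-row segment, actives on both sides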;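 further: Alexa488 bead fluorescence after subtracting the streptavidin-only scavenger bead signal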
# Target sequence (Q99759 whole entry, looked up): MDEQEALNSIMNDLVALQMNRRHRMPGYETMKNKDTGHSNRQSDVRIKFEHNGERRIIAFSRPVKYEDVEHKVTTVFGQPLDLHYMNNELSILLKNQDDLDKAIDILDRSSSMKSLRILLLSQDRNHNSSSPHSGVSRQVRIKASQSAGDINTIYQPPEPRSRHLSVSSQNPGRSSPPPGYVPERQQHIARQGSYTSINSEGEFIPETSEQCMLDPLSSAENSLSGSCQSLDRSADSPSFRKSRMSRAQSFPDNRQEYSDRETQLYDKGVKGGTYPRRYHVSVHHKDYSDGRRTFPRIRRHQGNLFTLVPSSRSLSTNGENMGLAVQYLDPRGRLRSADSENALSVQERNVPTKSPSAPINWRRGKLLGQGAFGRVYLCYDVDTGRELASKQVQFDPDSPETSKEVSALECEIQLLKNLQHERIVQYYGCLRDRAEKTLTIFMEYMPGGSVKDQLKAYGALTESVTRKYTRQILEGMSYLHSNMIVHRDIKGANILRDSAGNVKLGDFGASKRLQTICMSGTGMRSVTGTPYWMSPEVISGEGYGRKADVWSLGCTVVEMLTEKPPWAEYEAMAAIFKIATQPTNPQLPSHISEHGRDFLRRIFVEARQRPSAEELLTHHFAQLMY
# VLA-4 inh – inhibition in human VLA-4 binding assay, primary screen, VLA-4 allosteric modulator project, MLPCN library, flow cytometry, VLA-4 expressing cells. Integrin alpha-4 (Homo sapiens), P13612. ligand binding flow cytometry. inhibition, % (about 7 µM as worked out from the volumes in the protocol). actives 0.2% (n = 330,000); in the data active means inhibition above about 50%
# VLA-4 allo CP – retest of VLA-4 allosteric modulators, confirmation, cell-based, cherry-picked plates, U937, HUTS-21 LIBS antibody | shares compounds with VLA-4 inh | U937 cells, HUTS-21 LIBS mAb binding, flow cytometry; LDV ligand present at threefold Kd | inhibition, % at 6.7 µM | actives 2% (n = 1,300) | AID 2813, 2010; in the data active means inhibition above about 40%;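 further: 0% = ligand without compound and 100% = no ligand background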
# The depositor's hits bear a star; nt = no result given.
SMILES,MEKK2wt PB1 HTS,MEKK2 mut-MEK5,MEKK3 PB1 HTS,VLA-4 inh,VLA-4 allo CP
O=C(NCCCNc1ccc(C(F)(F)F)cc1[N+](=O)[O-])c1cc(F)c(F)cc1Cl,103.0,2.0,103.0,94.2*,11.7
CSc1c(CC(=O)NCCCO)n(Cc2ccccc2)c2ccccc12,104.0,1.0,99.0,-6.7,nt
O=C(Nc1ccsc1C(=O)O)c1cccc(C(F)(F)F)c1,103.0,0.0,101.0,40.2,-16.7
OCCN1CCN(CC/C=C2/c3ccccc3Sc3ccc(C(F)(F)F)cc32)CC1,nt,nt,nt,7.1,nt
O=C(NNC(=S)NC(=O)c1cccnc1)c1ccc(F)cc1,90.0,-8.0,95.0,-0.1,nt
O=C(CCc1nc2ccccc2s1)OCC(=O)c1ccccc1,102.0,7.0,96.0,41.6,-11.8
N#Cc1ccc(CNC(=O)N2CCOCC2)cc1,105.0,1.0,100.0,45.1,0.5
Cc1ccccc1C(=O)N1CCC(n2nccc2NC(=O)CCOc2ccccc2)CC1,105.0,1.0,101.0,-6.5,nt
N#CC(C#N)=C1C=CC=CN1/C(=C\c1ccco1)C(=O)c1ccc(-c2ccccc2)cc1,104.0,17.0,102.0,49.6*,11.8
CCCCOc1ccc(C2CCC(C(C)=O)C(C)C2)cc1 (centres undefined),78.0,-23.0,83.0,10.8,nt
O=C(Nc1ccccc1)Nc1ccncc1,97.0,-2.0,101.0,61.9*,-9.6
COc1cccc(-c2nc(CS(=O)(=O)CC(=O)NCCCN3CCOCC3)c(C)o2)c1,99.0,0.0,101.0,-5.9,nt
CCC(COC(=O)Nc1cccc(C)c1)NC(=O)OCC(C)C (centres undefined),100.0,-5.0,95.0,94.5*,-4.2
C[C@@H](NC(=O)[C@@H]1Cc2ccccc2CN1)C(=O)NC1CCCCC1,98.0,0.0,97.0,50.8*,-0.9
CCCN1CCN(CCCNC(=O)c2ccc(NC(=O)C3=C(C)OCCS3)cc2)CC1,116.0,8.0,102.0,3.4,nt
COC(=O)c1ccccc1NC(=O)C1CCN(C(=O)c2cc(OC)cc(OC)c2)CC1,104.0,1.0,100.0,4.7,-4.9
COc1cccc(-c2nnc3sc(-c4ccccc4)nn23)c1,96.0,0.0,101.0,-1.7,nt
Nc1ncnc(Nc2ccccc2)n1,nt,nt,nt,54.5*,-4.9
Cn1c(=N)n(CC(O)c2ccco2)c2ccccc21 (centres undefined),98.0,-1.0,99.0,-0.2,nt
c1ccc(OCCN2CCN(C(c3ccccc3)c3ccccc3)CC2)cc1,120.0,5.0,98.0,9.7,nt
O=C(c1cc(-c2cccs2)nc2ccccc12)N1CCN(S(=O)(=O)c2cccc(F)c2)CC1,93.0,0.0,99.0,91.2*,0.0
C[C@H]1COC(=O)[C@H](Cc2ccc(F)cc2)C/C=C\C[C@H](CC(=O)N(CCO)Cc2ccccc2)C(=O)N1,nt,nt,nt,112.9*,5.7
CN(CC(=O)Nc1cccc(F)c1)C(=O)CN1C(=O)NC2(CCCC2)C1=O,nt,nt,nt,8.5,nt
NC(=O)c1ccccc1NC(=O)c1cc(S(=O)(=O)N2CCCCC2)ccc1N1CCOCC1,nt,nt,nt,6.0,-4.1
COc1ccc(S(=O)(=O)N(C)CC(=O)NCc2ccccc2)cc1OC,108.0,7.0,103.0,15.4,-1.4
SMILES,MEKK2wt PB1 HTS,MEKK2 mut-MEK5,MEKK3 PB1 HTS,VLA-4 inh,VLA-4 allo CP
O=C(NCc1ccccc1CN1CCCC1)C1CCN(C(=O)c2ccc(F)cc2)CC1,nt,nt,nt,0.1,nt
COc1cc(C(Nc2ccc(S(=O)(=O)N3CCC(C)CC3)cc2)C(=O)NCC2CCCO2)cc(OC)c1OC (centres undefined),109.0,3.0,109.0,10.8,nt
CCC(=O)c1cn(CC(=O)Nc2ccccc2F)c2ccccc12,100.0,0.0,100.0,10.9,3.3
CCOC(=O)c1c(NC(=O)C2c3ccccc3Oc3ccccc32)sc(C(=O)N(CC)CC)c1C,98.0,2.0,103.0,-1.6,2.9
COc1ccc(NC(=O)C2CCN(C(=O)c3ccccc3)CC2)c(OC)c1,nt,nt,nt,33.2,4.4
COC(=O)c1ccc(/C=C/C(=O)OCC(=O)Nc2cc(C)on2)cc1,nt,nt,nt,1.4,nt
C=CCn1c(O)c(C2=c3ccccc3=NC2=O)c2ccccc21,110.0,16.0,105.0,51.3*,-0.1
COc1ccc(C#Cc2ccc3c(=O)c4ccccc4n(C)c3c2)cc1,79.0,-5.0,97.0,-12.5,nt
Cc1nn(CC(=O)NC(=O)NC2CCCC(C)C2C)c(=O)c(C#N)c1C (centres undefined),nt,nt,nt,12.8,nt
Cc1nn(C)c(C)c1S(=O)(=O)N(CC(=O)NCc1ccco1)c1ccc(C(C)C)cc1,101.0,-6.0,101.0,64.2*,6.7
CCCOc1ccc(N2C(=O)CC(N(Cc3ccc(S(N)(=O)=O)cc3)C(=O)CC)C2=O)cc1 (centres undefined),104.0,4.0,101.0,-5.3,-5.0
Cc1ccc(C(=O)Nc2ccc(C)c(S(=O)(=O)Nc3ccccc3Cl)c2)s1,105.0,2.0,104.0,-0.5,nt
CCOc1ccc(N(Cc2ccc(OC)c(OC)c2)C(=O)c2ccco2)cc1,92.0,-3.0,94.0,67.8*,8.2
Cn1c(=N)n(CC(O)c2cccc3ccccc23)c2ccccc21 (centres undefined),105.0,1.0,100.0,51.2*,-7.7
COc1ccc(-c2csc(N(CCCN(C)C)C(=O)c3cc(OC)c(OC)c(OC)c3)n2)cc1,122.0,19.0,109.0,2.3,nt
COc1cccc(O)c1CN1CCC(C(=O)Nc2ccc(Oc3cccnc3)cc2)CC1,114.0,11.0,101.0,1.5,nt
O=C(O)c1ccc(N2C(=O)c3cccc(Oc4ccc(Cl)cc4)c3C2=O)cc1,105.0,2.0,106.0,7.7,nt
Cc1c(NC(=O)c2cc(C(C)C)on2)c(=O)n(-c2ccccc2)n1C,97.0,-1.0,95.0,nt,11.8
N#Cc1c(-c2c(Cl)cccc2Cl)noc1/C=C/Nc1ccc(C(=O)O)cc1,107.0,0.0,101.0,42.5,-2.0
Cc1ccc(NC(=Nc2ccc(Br)cc2)N2CCOCC2)cc1C,113.0,7.0,103.0,-0.8,nt
O=C1Cc2cc(S(=O)(=O)NCc3ccc(F)cc3)ccc2N1,nt,nt,nt,-1.6,0.0
CCC(=O)c1cn(CC(=O)Nc2ccc(C)cc2)c2ccccc12,103.0,8.0,99.0,4.9,2.0
CC(Sc1nc2ccccc2[nH]1)C(=O)O (centres undefined),100.0,2.0,100.0,-2.6,nt
CCOC(=O)Cn1c(COc2ccccc2OC)[n+](C)c2ccccc21,nt,nt,nt,-1.6,nt
COc1ccc(N(CC(=O)Nc2ccc(F)c(F)c2)S(=O)(=O)c2c(C)n[nH]c2C)cc1,104.0,2.0,103.0,4.1,-0.2
CCOC(=O)Cc1csc(NC(=O)/C=C/c2ccc(OC)cc2)n1,105.0,8.0,104.0,-4.6,nt
CC1CCN(S(=O)(=O)N2CCC(C(=O)NCCN3CCOCC3)CC2)CC1,83.0,-13.0,77.0,-16.6,nt
CC(C)CCN(CC(=O)NCc1ccc(F)cc1)S(=O)(=O)c1ccccc1F,105.0,3.0,106.0,1.4,0.0

# Screening results from PubChem BioAssay.
